Measured values as given in PubChem BioAssay (Tox21).
Values without a mark were called inactive. Records with an inconclusive call do not appear. Entries that show only a call come without a potency. Active and inactive are the calls of the source. Unless noted, calls come from the whole dose curve; as a rule, active = well fitted curve in the direction sought with a large enough effect in the repeat runs; inconclusive = weak or mixed curves; inactive = no such curve, though single readings can be large; an effect the other way counts as inactive or inconclusive.

What was measured:
[1] = qHTS assay to identify small molecule agonists of H2AX (AID 1224845; active = well fitted activation curve with a large enough effect in the signal ratio in the repeat runs, not every such curve was filed as active; the % refers to the signal ratio; note: potency is the fitted concentration of half-maximal effect)
Outline: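 Wild-type CHO-K1 cells plated overnight, then exposed 3 hr at 37C to compounds at 15 concentrations (0.76% DMSO). Lysed, then HTRF anti-pH2AX(S139)-cryptate/anti-H2AX-d2 detection after 24 hr at room temperature; emissions 665 and 620 nm.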

[2] = qHTS assay to identify small molecule agonists of H2AX - cell viability counter screen (AID 1224847; calls by dose curve; note: nearly all actives have a fitted effect of over 30% in size; note: potency is the fitted concentration of half-maximal effect)
Outline: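 Viability of CHO-K1 (wild type) cells after 3 hr compound exposure was measured by CellTiter-Glo luminescence.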

[3] = qHTS RealTime-Glo MT Cell Viability Assay in HepG2 cells - 24 hour (AID 1224867); note: nearly all actives have a fitted effect of over 50% in size; note: potency is the fitted concentration of half-maximal effect
Outline: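 Compound treatment began 5 h after plating HepG2 cells (600/well) with NanoLuc luciferase and prosubstrate. Plates stayed at 37 C for 40 h; luminescence was captured at six time points, 0 h through 40 h.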

[4] = qHTS RealTime-Glo MT Cell Viability Assay in HEK293 cells - 32 hour (AID 1224868); note: nearly all actives have a fitted effect of over 50% in size; note: potency is the fitted concentration of half-maximal effect
Outline: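 Quantitative high-throughput screen of the Tox21 10K library in HEK293: cells and RealTime-Glo reagents plated together, compound added at 5 h, luminescence monitored through 40 h at 37 C.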

[5] = qHTS RealTime-Glo MT Cell Viability Assay in HepG2 cells - 40 hour (AID 1224870); note: nearly all actives have a fitted effect of over 50% in size; note: potency is the fitted concentration of half-maximal effect
Outline: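 HepG2 cells mixed with RealTime-Glo MT reagents (NanoLuc plus cell-permeant prosubstrate) were seeded at 600 cells/well, incubated 5 h at 37 C/5% CO2, then pinned with compounds in DMSO; nonlytic luminescence tracked viability during 40 h treatment.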

[6] = qHTS assay to identify small molecule antagonists of the estrogen related receptor (ERR) signaling pathway from Tox21 library (AID 1224848); note: potency is the fitted concentration of half-maximal effect; nearly all actives have a fitted effect of over 50% in size
Outline: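 First, 2,000 ERR cells per well were plated and held 6 h at 37 C/5% CO2. Next, compounds in DMSO were pinned in and left 18 h at 37 C. Finally, ONE-Glo was added and luminescence read after 30 min at room temperature.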

[7] = qHTS assay to identify small molecule agonists of the estrogen related receptor (ERR) signaling pathway from Tox21 library (AID 1224849; calls by dose curve; note: nearly all actives have a fitted effect of over 15% in size); details: ERR reporter cell line, ONE-Glo luciferase, 18 h; at 92.4 µM (top of the series) unless noted
Outline: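 Quantitative HTS in agonist format: NTP ERR cell line, compounds transferred in DMSO after 6 h plating, 18 h incubation at 37 C, ONE-Glo luminescence endpoint.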

[8] = A CellTox Green Cytotoxicity Assay to monitor cytotoxicity in HEK293 cells - 0 hour (AID 1224869); note: nearly all actives have a fitted effect of over 50% in size; note: potency is the fitted concentration of half-maximal effect
Outline: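 Dead-cell fluorescence measured kinetically: asymmetric cyanine dye, HEK293, 600 cells/well, 5 h settle, 23 nL cpd/DMSO, 37 C, reads 0–40 h every 8 h.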

[9] = qHTS assay to identify small molecule agonists of the hypoxia (HIF-1) signaling pathway (AID 1224846; active = well fitted activation curve with a large enough effect in the signal ratio in the repeat runs, not every such curve was filed as active; the % refers to the signal ratio)
Outline: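 Agonist mode reporter screen. ME-180 cells stably expressing bla under HRE control received test compounds in DMSO for 17 hrs (37C, 5% CO2), and beta-lactamase activity was then detected with the CCF4-AM FRET substrate.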

Cc1cc(C2CCCCC2)n(O)c(=O)c1
Potency [1]: 9.82 µM (active)
Potency [2]: inactive
Potency [3]: inactive
Potency [4]: 1.69 µM (active)
Potency [5]: inactive

NNc1nc(-c2ccc([N+](=O)[O-])cc2)cs1
Potency [2]: 22.5 µM (active)
Potency [6]: 27.3 µM (active)
activity change, positive = activation [7]: -52.6%
Potency [4]: 24.5 µM (active)
Potency [8]: inactive

CCOc1ccc2nc3cc(N)ccc3c(N)c2c1
Potency [1]: inactive
Potency [2]: inactive
Potency [3]: 10.7 µM (active)
Potency [4]: 15.1 µM (active)
Potency [8]: inactive
Potency [5]: 8.49 µM (active)

CCOC(=O)c1nc(C(Cl)(Cl)Cl)n(-c2ccc(Cl)cc2Cl)n1
Potency [9]: inactive
Potency [6]: 61.1 µM (active)
activity change, positive = activation [7]: -43.4%
Potency [4]: inactive
Potency [8]: inactive
Potency [5]: inactive

O=C(c1ccc(F)cc1)C1CCN(CCn2c(=O)[nH]c3ccccc3c2=O)CC1
Potency [2]: inactive
activity change, positive = activation [7]: -25.2% [at 42.5 µM]
Potency [3]: inactive
Potency [4]: 9.52 µM (active)
Potency [8]: inactive
Potency [5]: inactive

O=c1cc(-c2ccc(O)cc2)oc2cc(O)cc(O)c12
Potency [3]: inactive
Potency [8]: inactive
Potency [5]: inactive

CN1CCN(CCC(=O)N2c3ccccc3Sc3ccc(C(F)(F)F)cc32)CC1
Potency [9]: inactive
activity change, positive = activation [7]: -67.1% [at 42.5 µM]
Potency [3]: 23.9 µM (active)
Potency [8]: inactive

Nc1ccc2c3c(cccc13)-c1ccccc1-2
Potency [1]: inactive
Potency [2]: inactive
Potency [3]: inactive
Potency [4]: 24.8 µM (active)
Potency [8]: 22.1 µM (active)
Potency [5]: inactive

O=C(Nc1ccc(Oc2ccc(Cl)cc2)c(Cl)c1)c1cc(I)cc(I)c1O
Potency [1]: inactive
activity change, positive = activation [7]: -35.9% [at 42.5 µM]
Potency [3]: inactive
Potency [4]: inactive
Potency [8]: inactive
Potency [5]: inactive

O=C1c2c(O)ccc(Nc3ccc(CCO)cc3)c2C(=O)c2c([N+](=O)[O-])ccc(O)c21
Potency [4]: inactive
Potency [8]: inactive
Potency [5]: inactive

CCCC(=O)OC[C@@H](OC(=O)CCC)[C@@H](OC(=O)CCC)[C@H](Cn1c2nc(=O)[nH]c(=O)c-2nc2cc(C)c(C)cc21)OC(=O)CCC
Potency [2]: inactive
Potency [6]: 29.8 µM (active)
Potency [8]: 19 µM (active)
Potency [5]: inactive

O=C1Cc2cc(CCN3CCN(c4nsc5ccccc45)CC3)c(Cl)cc2N1
Potency [6]: 26.6 µM (active)
activity change, positive = activation [7]: -35.7% [at 42.5 µM]
Potency [8]: inactive
Potency [5]: inactive

CCOC(=O)O[C@]1(C(=O)OCCl)CC[C@H]2[C@@H]3CCC4=CC(=O)C=C[C@]4(C)[C@H]3[C@@H](O)C[C@@]21C
Potency [1]: inactive
Potency [2]: inactive
Potency [8]: inactive
Potency [5]: inactive

OCCN(CCO)c1nc(N2CCCCC2)c2nc(N(CCO)CCO)nc(N3CCCCC3)c2n1
Potency [2]: inactive
Potency [6]: 13.3 µM (active)
activity change, positive = activation [7]: -56% [at 42.5 µM]
Potency [3]: inactive
Potency [4]: 26.8 µM (active)
Potency [8]: 21.3 µM (active)
Potency [5]: inactive
